Reference: the supplement of paper PMC9948646
A number with no mark means an inactive call.

test system: gramicidin D channels in DC22:1PC lipid vesicles (bilayer-modifying potency); assay: initial Tl+ fluorescence quench rate relative to no-drug control (NormRate, gramicidin monomer-dimer shift) (ratio (fold of control)); higher = stronger bilayer-modifying effect (equilibrium shifted toward conducting dimers), active = 1.5 or more; settings: 10 µM; lipid concentration 50 µM; temperature: 25 °C
Procedure: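 Stopped-flow fluorescence quench assay: ANTS-loaded DC22:1PC large unilamellar vesicles doped with gramicidin D (1:2000), 50 µM lipid, equilibrated 10 min with 10 µM drug (0.1% DMSO), mixed with Tl+ quench buffer at 25°C. Initial quench rate (Tl+ influx) was fitted with a modified stretched exponential and normalised to the no-drug control rate (NormRate); duplicates from two independent LUV preparations (triplicates for 7 drugs).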

Row | SMILES | initial Tl+ fluorescence quench rate
1 | [H]/N=C(\N)c1ccc(-n2cc(-c3cc(/C(N)=N/[H])ccc3OC)nn2)cc1 | 1.05
2 | O=C1COCc2ccc(Br)cc2N1Cc1ccc(C(F)(F)F)cc1 | 1.55 (active)
3 | Cc1ccc(S(=O)(=O)Nc2ccc(CN3CCN(C(=O)c4cccc(C#N)c4)CC3)cc2)cc1 | 1.5 (active)
4 | CS(=O)(=O)c1ccc(C(=O)N(C[C@H]2CCCO2)c2nc3ccccc3s2)cc1[N+](=O)[O-] | 2.09 (active)
5 | Nc1ccc2ncnc(Nc3ccc(OCc4cccc(F)c4)c(Cl)c3)c2c1 | 2.58 (active)
6 | Nc1nc2ccc(-c3cncc(Oc4ccc(F)cc4)c3)cc2[nH]1 | 1.85 (active)
7 | CNc1snc(C)c1C(=O)NCCOc1ccc(OC)cc1 | 1.06
8 | CC(C)n1nc(-c2cc3c(Cl)cccc3[nH]2)c2c(N)ncnc21 | 3.74 (active)
9 | COc1ccc([C@H]2CC(c3cccs3)=NN2C(=O)c2ccco2)cc1OC | 1.86 (active)
10 | CC(C)(C)OC(=O)N1CCC(Cn2nc(-c3cnc4ccccc4c3)c3c(N)ncnc32)CC1 | 1.57 (active)
11 | CNc1nnc(Sc2cnn(-c3ccccc3)c(=O)c2Cl)s1 | 1.04
12 | O=C(OCc1ccccc1)N1CCC(c2cc(-c3ccncc3)c(-c3ccc(F)cc3)[nH]2)CC1 | 2.36 (active)
13 | Nc1nc(N)c2c3c(sc2n1)CN(Cc1ccccc1)CC3 | 1.04
14 | Cc1cc(C(=O)Nc2ccc(-c3ccccc3)cc2)no1 | 1.11
15 | Cc1ccc2cc([C@@H]3NC(=O)c4ccccc4N3)c(Cl)nc2c1 | 1.08
